The results in this text go back to PubChem BioAssay.

Experiment [1] relates to Hepatitis C virus NS3 helicase. Briefly: HCV NS3 helicase inhibitors, primary screen, biochemical, fluorescence polarization, LOPAC1280 library (AID 687035; in the data active means inhibition above about 37%). The settings on record: Purified HCV NS3 helicase, Cy5-dT15 ssDNA binding fluorescence polarization; stronger effect = higher value; concentration not given here.
A short description of experiment [2]: Cy5 fluorescence quenching or enhancement artefacts, artefact control for HCV NS3 helicase inhibitor project, biochemical, LOPAC1280 (AID 687037; call rule not given here). The settings on record: Cy5-DNA-NS3h complex fluorescence interference counterscreen.
Experiment [3] is described as follows: sensitizers of A549 cells to miR-34 induction, primary screen, imaging, A549 dox-inducible miR-34, nuclei and caspase counts (AID 1347080). The settings on record: A549 miR-34 inducible, Hoechst nuclei count, 48 h.
Experiment [4] in a line: phospholipid biosynthesis inhibitors in animal cells, primary screen, cell-based, LOPAC library, screen 4 (AID 1347384; call rule not given here). The settings on record: phospholipid biosynthesis inhibition screen, at 10 µM.
Experiment [5] in a line: viability rescue of complex I mutant cybrids, primary screen, cell-based, galactose medium, ATP luminescence (AID 1645843;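 active means z-score of at least 1.8 in each of two replicates, scored against plate mean and spread of sample wells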;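 further: positive z means more ATP and so rescue of galactose-driven cybrid death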). The settings on record: complex I mutant cybrid cells, 72 h, stronger effect = higher value.
Experiment [6] can be described thus: survival rescue of mitochondrial mutant cells in low glucose, primary screen, MELAS cybrids, Rieske KO mouse fibroblasts, CellTiter-Glo (AID 1508586;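 active means mean z-score across replicates of 1.96 or higher in either the MELAS or the Rieske mutant cell line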;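 further: z relative to plate mean and SD of compound and empty wells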).
The nature of experiment [7]: circadian clock period modulators, cell-based, LOPAC library, luminescence reporter (AID 2774; call rule not given here;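 further: values are relative to mean of DMSO wells on each plate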). The settings on record: circadian reporter cells, at 7 µM, actives lie on both sides.
Setting [8] is: stronger effect = lower value, cell number ratio, induced over uninduced.
[9] abbreviates: measured here: relative caspase fold change +Dox/-Dox.
Setting [10] is: measured here: total cells with miR-34 induction, stronger effect = lower value.
Where [11] appears, read: measured here: total cells without miR-34 induction.
Where [12] appears, read: MELAS cybrid survival, CellTiter-Glo 48 h, stronger effect = higher value.
Setting [13] is: Rieske KO mouse fibroblast survival, CellTiter-Glo 72 h.

Structures are written as SMILES. Activity calls are given as the source filed them.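 How the source made its calls, unless noted: active means compounds whose cell count with miR-34 switched on is under 0.7 times the count with it off; inactive means the rest.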

On to `Cn1ncc(S(=O)(=O)Cc2ccccc2)c(Br)c1=O`, for which the inhibition in experiment [1] is -3% (inactive). In experiment [2], the fluorescence ratio (interference) was 0.9 (inactive). Besides, the fold change in experiment [3] (setting [8]) is 1.14 (inactive); in experiment [3] (setting [9]) it was 1.46. The values for the cell count in experiment [3] (setting [10]) and in experiment [3] (setting [11]) were 2510 and 2200, respectively. Also, the compound was called inactive in experiment [4]. Moreover, in experiment [5], the z-score is -1.24 (inactive).

Regarding `CC(C)CC(NC(=O)CNC(=O)c1cc(Cl)ccc1Cl)B1OC(=O)CC(CC(=O)O)(C(=O)O)O1` (stereo not given), the fold change was 0.814 (inactive) in experiment [3] (setting [8]) and 0.899 in experiment [3] (setting [9]). Moreover, the cell count in experiment [3] (setting [10]) is 1600; in experiment [3] (setting [11]), 1960. Moreover, the z-score in experiment [6] (setting [12]) was -0.37 (inactive); in experiment [6] (setting [13]) it was -3.79.

`CCOc1cc(C(CS(C)(=O)=O)N2C(=O)c3cccc(NC(C)=O)c3C2=O)ccc1OC` (stereo not given): the results for the fold change in experiment [3] (setting [8]) and in experiment [3] (setting [9]) were 0.919 (inactive) and 0.498, respectively. Further, the cell count in experiment [3] (setting [10]) turned out to be 8660; in experiment [3] (setting [11]) it was 9420. Besides, the z-score in experiment [6] (setting [12]) is -0.371 (inactive); in experiment [6] (setting [13]), -0.546.

With `CC(C)N(CCCNC(=O)Nc1ccc(C(C)(C)C)cc1)CC1OC(n2ccc3c(N)ncnc32)C(O)C1O` (stereo not given), the fold change is 0.885 (inactive) in experiment [3] (setting [8]) and 0.359 in experiment [3] (setting [9]). Besides, the cell count in experiment [3] (setting [10]) is 8440; in experiment [3] (setting [11]) it was 9540. The z-score in experiment [6] (setting [12]) is -0.287 (inactive); in experiment [6] (setting [13]), 0.555.

On to `Nc1nc2c(ncn2[C@@H]2O[C@H](CO)[C@@H](O)[C@@H]2O)c(=O)[nH]1`, for which the inhibition in experiment [1] was -2% (inactive). Further, the fluorescence ratio (interference) in experiment [2] is 1 (inactive). The figures for the fold change in experiment [3] (setting [8]) and in experiment [3] (setting [9]) were 0.934 (inactive) and 1.54, respectively. In addition, the cell count was found to be 8710 in experiment [3] (setting [10]) and 9330 in experiment [3] (setting [11]). The compound was classed as inactive in experiment [4]. The z-score in experiment [5] was 4.94 (active).

As to `Cc1nc(NC(=O)N2CCCC2C(N)=O)sc1-c1csc(C(C)(C)C)n1` (stereo not given), the fold change in experiment [3] (setting [8]) is 0.968 (inactive); in experiment [3] (setting [9]), 0.607. Moreover, the cell count in experiment [3] (setting [10]) stood at 6880; in experiment [3] (setting [11]), 7100. Moreover, the figures for the z-score in experiment [6] (setting [12]) and in experiment [6] (setting [13]) were -0.368 (inactive) and 0.104, respectively.

`CN(CC[C@@H](Oc1ccc(C(F)(F)F)cc1)c1ccccc1)CC(=O)O`: the inhibition in experiment [1] was -2% (inactive). Also, the fluorescence ratio (interference) in experiment [2] was 0.9 (inactive). Moreover, the fold change is 1.05 (inactive) in experiment [3] (setting [8]) and 2.04 in experiment [3] (setting [9]). In addition, the cell count in experiment [3] (setting [10]) was 10800; in experiment [3] (setting [11]), 10300. In addition, the call in experiment [4] was inactive. Also, in experiment [5], the z-score is 0.395 (inactive).

Regarding `Cc1cc(C(N)=O)ccc1-n1c(CCC(=O)O)ccc1-c1ccc(-n2ccnc2)cc1`, the values for the fold change in experiment [3] (setting [8]) and in experiment [3] (setting [9]) were 0.953 (inactive) and 0.396, respectively. Besides, the cell count is 9360 in experiment [3] (setting [10]) and 9820 in experiment [3] (setting [11]). Also, the z-score is -0.283 (inactive) in experiment [6] (setting [12]) and 0.463 in experiment [6] (setting [13]).

On to `Nc1nc(CC(=O)Nc2ccc(CCNCC(O)c3ccccc3)cc2)cs1` (stereo not given), for which the fold change was 0.898 (inactive) in experiment [3] (setting [8]) and 1.03 in experiment [3] (setting [9]). Further, the cell count in experiment [3] (setting [10]) is 8660; in experiment [3] (setting [11]), 9650. Besides, the figures for the z-score in experiment [6] (setting [12]) and in experiment [6] (setting [13]) were -0.0817 (inactive) and -0.148, respectively.

On to `CCCN(CCc1cccs1)C1CCc2c(O)cccc2C1` (stereo not given), for which the fold change in experiment [3] (setting [8]) is 0.911 (inactive); in experiment [3] (setting [9]), 0.584. Moreover, the cell count in experiment [3] (setting [10]) was 8660; in experiment [3] (setting [11]), 9500. For the same compound, the z-score is -0.281 (inactive) in experiment [6] (setting [12]) and -0.2 in experiment [6] (setting [13]).

As to `CC(NCc1ccc(OCc2cccc(F)c2)cc1)C(N)=O` (stereo not given), the fold change in experiment [3] (setting [8]) was 0.935 (inactive); in experiment [3] (setting [9]), 1.08. Besides, the figures for the cell count in experiment [3] (setting [10]) and in experiment [3] (setting [11]) were 7820 and 8360, respectively. In addition, the results for the z-score in experiment [6] (setting [12]) and in experiment [6] (setting [13]) were -0.428 (inactive) and 0.667, respectively.

`COc1c(C)c2c(c(O)c1CC=C(C)CCC(=O)OCCN1CCOCC1)C(=O)OC2`: the fold change in experiment [3] (setting [8]) was 0.917 (inactive); in experiment [3] (setting [9]), 1.06. The cell count came out at 1830 in experiment [3] (setting [10]) and 1990 in experiment [3] (setting [11]). For the same compound, the figures for the z-score in experiment [6] (setting [12]) and in experiment [6] (setting [13]) were 0.827 (inactive) and -0.579, respectively.

As to `O=C1CN(/N=C/c2ccc(-c3ccc([N+](=O)[O-])cc3)o2)C(=O)N1`, in experiment [7], the period change is 0.19 h (inactive). The fold change is 0.852 (inactive) in experiment [3] (setting [8]) and 0.844 in experiment [3] (setting [9]). Further, the cell count in experiment [3] (setting [10]) was found to be 3600; in experiment [3] (setting [11]) it was 4220. Moreover, in experiment [4], the call was inactive.

As to `CC1(C)[C@@H](O)CC[C@@]2(C)[C@H]1CC[C@]1(C)[C@H]2C(=O)C=C2[C@H]3C[C@@](C)(C(=O)O)CC[C@]3(C)CC[C@]21C`, the fold change is 0.897 (inactive) in experiment [3] (setting [8]) and 0.953 in experiment [3] (setting [9]). Besides, the results for the cell count in experiment [3] (setting [10]) and in experiment [3] (setting [11]) were 7890 and 8800, respectively. Further, the z-score in experiment [6] (setting [12]) is -0.219 (inactive); in experiment [6] (setting [13]) it was 0.479.

`CCOC1OC(=O)CC1NC(=O)C1CCCN1C(=O)C(NC(=O)c1ccc(N)c(Cl)c1)C(C)(C)C` (stereo not given): the fold change in experiment [3] (setting [8]) was 0.983 (inactive); in experiment [3] (setting [9]), 0.559. Moreover, the cell count is 8140 in experiment [3] (setting [10]) and 8280 in experiment [3] (setting [11]). Further, the results for the z-score in experiment [6] (setting [12]) and in experiment [6] (setting [13]) were -0.153 (inactive) and 0.0351, respectively.

Regarding `Clc1nccc2c1ccc1ccccc12`, in experiment [1], the inhibition is -2% (inactive). In addition, in experiment [2], the fluorescence ratio (interference) was 1 (inactive). The fold change in experiment [3] (setting [8]) is 1.47 (inactive); in experiment [3] (setting [9]), 1.16. The cell count was found to be 8620 in experiment [3] (setting [10]) and 5870 in experiment [3] (setting [11]). For the same compound, the call in experiment [4] was inactive. Further, the z-score in experiment [5] is 0.565 (inactive).

Turning to `CCCCNc1ncc(C(=O)NCc2ccc(-n3ccnc3)cc2)c(NC2CCC(O)CC2)n1` (stereo not given), the fold change in experiment [3] (setting [8]) was 1.3 (inactive); in experiment [3] (setting [9]), 0.249. The cell count came to 2450 in experiment [3] (setting [10]) and 1880 in experiment [3] (setting [11]). Besides, the z-score is 5.49 (active) in experiment [6] (setting [12]) and -1.88 in experiment [6] (setting [13]).

On to `COc1cc(-c2cc(-c3cccc(O)c3)cnc2N)cc(OC)c1OC`, for which the fold change in experiment [3] (setting [8]) is 0.804 (inactive); in experiment [3] (setting [9]) it was 0.388. The cell count in experiment [3] (setting [10]) is 5380; in experiment [3] (setting [11]), 6700. Moreover, the z-score was -0.34 (inactive) in experiment [6] (setting [12]) and -0.00175 in experiment [6] (setting [13]).

As to `CCCCCOC(=O)Nc1nc(=O)n(C2OC(C)C(O)C2O)cc1F` (stereo not given), the fold change is 0.881 (inactive) in experiment [3] (setting [8]) and 1.03 in experiment [3] (setting [9]). Besides, the cell count in experiment [3] (setting [10]) stood at 6790; in experiment [3] (setting [11]), 7710. For the same compound, the z-score was -0.294 (inactive) in experiment [6] (setting [12]) and 0.792 in experiment [6] (setting [13]).

As for `COc1ccc(NS(=O)(=O)c2sc3ccc(Cl)cc3c2C)cc1N1CCNCC1`, the fold change is 0.966 (inactive) in experiment [3] (setting [8]) and 0.423 in experiment [3] (setting [9]). The results for the cell count in experiment [3] (setting [10]) and in experiment [3] (setting [11]) were 7390 and 7650, respectively. Besides, the z-score in experiment [6] (setting [12]) was -0.345 (inactive); in experiment [6] (setting [13]) it was -0.0807.

For `C[C@@]12CC[C@H]3c4ccc(O)cc4CC(CCCCCCCCCS(=O)CCCC(F)(F)C(F)(F)F)[C@H]3[C@@H]1CCC2O` (stereo not given in full), the results for the fold change in experiment [3] (setting [8]) and in experiment [3] (setting [9]) were 0.975 (inactive) and 0.957, respectively. Also, the cell count amounted to 4560 in experiment [3] (setting [10]) and 4680 in experiment [3] (setting [11]). The z-score in experiment [6] (setting [12]) was -0.569 (inactive); in experiment [6] (setting [13]) it was 0.522.

With `O=C(c1ccc(C=Cc2n[nH]c3ccccc23)cc1)N1CCNCC1`, the fold change in experiment [3] (setting [8]) was 0.879 (inactive); in experiment [3] (setting [9]), 0.981. Also, the cell count in experiment [3] (setting [10]) turned out to be 2420; in experiment [3] (setting [11]), 2750. Moreover, the values for the z-score in experiment [6] (setting [12]) and in experiment [6] (setting [13]) were 0.658 (inactive) and -1.76, respectively.
